Screen size: about 310,000 compounds; about 14,000 (4.5%) showed an effect of 50% or more. The effect is printed as a negative number. Shown is part of a subset that was picked to be rich in strong results.
target: human ether-à-go-go-related gene (hERG) potassium channel (human, UniProt Q12809); experiment: primary screen, population patch clamp on CHO cells stably expressing hERG; higher = less effect of the substance
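Note: peak tail current of the secondary pulse compared with the same well before compound.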

Chain of human ether-à-go-go-related gene (hERG) potassium channel (Q12809 whole entry, looked up): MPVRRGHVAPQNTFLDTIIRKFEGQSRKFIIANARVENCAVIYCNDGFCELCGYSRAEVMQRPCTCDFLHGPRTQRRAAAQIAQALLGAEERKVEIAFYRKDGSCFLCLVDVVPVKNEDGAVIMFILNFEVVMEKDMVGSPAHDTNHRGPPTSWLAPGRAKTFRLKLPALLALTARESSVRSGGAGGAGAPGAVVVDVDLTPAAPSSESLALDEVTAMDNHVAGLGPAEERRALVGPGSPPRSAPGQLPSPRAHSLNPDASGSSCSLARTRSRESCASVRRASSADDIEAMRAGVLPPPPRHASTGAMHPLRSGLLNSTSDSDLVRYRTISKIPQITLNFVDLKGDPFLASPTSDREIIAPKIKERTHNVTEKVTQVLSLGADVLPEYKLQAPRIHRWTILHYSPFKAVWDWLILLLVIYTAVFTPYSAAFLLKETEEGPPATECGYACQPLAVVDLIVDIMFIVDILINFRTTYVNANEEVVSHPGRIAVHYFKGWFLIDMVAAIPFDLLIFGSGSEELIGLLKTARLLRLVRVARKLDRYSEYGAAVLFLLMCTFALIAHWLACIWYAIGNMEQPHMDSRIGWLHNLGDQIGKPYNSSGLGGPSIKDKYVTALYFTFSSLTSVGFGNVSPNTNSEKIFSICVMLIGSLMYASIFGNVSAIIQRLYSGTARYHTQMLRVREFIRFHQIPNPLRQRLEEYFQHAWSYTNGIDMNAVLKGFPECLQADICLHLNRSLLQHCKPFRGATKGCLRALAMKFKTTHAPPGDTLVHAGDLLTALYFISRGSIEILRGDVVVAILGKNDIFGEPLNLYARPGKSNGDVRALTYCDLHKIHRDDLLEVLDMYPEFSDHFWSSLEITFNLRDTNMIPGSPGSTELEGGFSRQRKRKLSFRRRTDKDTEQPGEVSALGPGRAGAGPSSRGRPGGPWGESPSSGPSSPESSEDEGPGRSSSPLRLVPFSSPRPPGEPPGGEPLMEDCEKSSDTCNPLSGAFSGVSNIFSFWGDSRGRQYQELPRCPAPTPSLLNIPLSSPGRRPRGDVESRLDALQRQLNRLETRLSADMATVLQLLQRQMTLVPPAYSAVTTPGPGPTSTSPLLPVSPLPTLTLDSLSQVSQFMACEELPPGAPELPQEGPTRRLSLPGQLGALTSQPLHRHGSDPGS

Going from COC(=O)C1=C(c2ccc(OC)c(OC)c2)C[C@@H]2CC[C@H]1N2C(=O)N1CCC(C)CC1 to CCOC(=O)C1CCN(C(=O)c2cn(C)c(=O)c3cc(OC)c(OC)cc23)CC1, the “hERG current change (%, negative = inhibition) at 10uM” value falls from 5.39% to -11.3%.

First: O=C(COc1ncnc2ccc(Br)cc12)NC1CCCC1
Second: CCOc1ccc2nc(NC(=O)CN3CCN(C)CC3)sc2c1
The “hERG current change (%, negative = inhibition) at 10uM” value of the first is higher: 2.91% for the first, -15.7% for the second.

Going from Cc1cc(NC(=O)COC(=O)CSc2nc3cc(Cl)ccc3n2Cc2ccccc2)no1 to O=C(CCc1nc2cccnc2n1Cc1ccccc1)NCCc1ccc(Cl)cc1, the “hERG current change (%, negative = inhibition) at 10uM” value falls from -19.9% to -78.6%.

Compared with Nc1nc2n(n1)C(=O)CC(c1ccccc1[N+](=O)[O-])N2 (stereo not drawn), COc1cc(NC(=O)CN2CCC(Cc3ccccc3)CC2)c(C)cc1[N+](=O)[O-] is lower in “hERG current change (%, negative = inhibition) at 10uM” value: 41.7% for the first, 6.01% for the second.

Going from CC(C)(C)n1nnnc1C(c1ccc(C(F)(F)F)cc1)N(Cc1ccc(F)cc1)Cc1ccco1 (stereo not drawn) to CC(=O)N(CCC(c1ccccc1)c1ccco1)Cc1cccs1 (stereo not drawn), the “hERG current change (%, negative = inhibition) at 10uM” value falls from 8.86% to -52.9%.

Going from O=C(NCCc1csc(-c2ccccc2)n1)c1ccccc1F to O=C(Nc1ccccc1F)c1ccc2c(c1)CCN2S(=O)(=O)c1ccccc1, the “hERG current change (%, negative = inhibition) at 10uM” value rises from -49.5% to 19.5%.

Compared with CCCCNC(=O)CCc1nc2cccnc2n1Cc1ccc(OC)cc1, CCCCCCNC(=O)CCc1nc2cccnc2n1Cc1ccc(OC)cc1 is lower in “hERG current change (%, negative = inhibition) at 10uM” value: -18.1% for the first, -63.6% for the second.

Going from COCCCNC(=O)CCc1nc2cccnc2n1Cc1ccc(OC)cc1 to COCCNC(=O)CCc1nc2cccnc2n1Cc1ccc(OC)cc1, the “hERG current change (%, negative = inhibition) at 10uM” value falls from 10.8% to 8.65%.

Going from CCCCNC(=O)CCc1nc2cccnc2n1Cc1ccccc1 to COCCCNC(=O)CCc1nc2cccnc2n1Cc1ccccc1, the “hERG current change (%, negative = inhibition) at 10uM” value rises from -51.7% to -29.8%.

First: O=C(O)CCc1nc2cccnc2n1Cc1ccccc1
Second: COc1ccc(Cn2c(CCC(=O)Nc3ccccc3)nc3cccnc32)cc1
The “hERG current change (%, negative = inhibition) at 10uM” value of the first is lower: -24.6% for the first, -9.7% for the second.

Compared with Cc1ccc(NC(=O)c2cc(CC(C)C)nc3ccccc23)cc1, Cc1ccc(NC(=O)C2OCCc3ccccc32)cc1C (stereo not drawn) is lower in “hERG current change (%, negative = inhibition) at 10uM” value: 11% for the first, -3.78% for the second.

Compared with CN(C)CCc1nn[nH]n1, CCCc1nc2c(sc3nc4c(cc32)COC(C)(C)C4)c(=O)n1CCN(CC)CC is lower in “hERG current change (%, negative = inhibition) at 10uM” value: -0.456% for the first, -17.8% for the second.

First: CSCCC(NC(=O)c1ccc(Cl)cc1Cl)C(=O)OC1CCCCC1=O (stereo not drawn)
Second: COc1cccc(NC(=O)C2(S(=O)(=O)c3ccc(Cl)cc3)CC2)c1
The “hERG current change (%, negative = inhibition) at 10uM” value of the first is lower: -26.7% for the first, -15.9% for the second.

Going from CCOc1ccc(NC(=O)CN(C)CC(=O)Nc2cccc(Cl)c2C)cc1OCC to COc1ccc(NC(=O)CCNS(=O)(=O)c2ccc(NC(C)=O)cc2)cc1Cl, the “hERG current change (%, negative = inhibition) at 10uM” value rises from -10.4% to 22.8%.

Going from CCC(=O)N(CCC(c1ccccc1)c1ccco1)Cc1cccs1 (stereo not drawn) to COc1ccccc1C(CCN(Cc1cccs1)C(C)=O)c1ccco1 (stereo not drawn), the “hERG current change (%, negative = inhibition) at 10uM” value rises from -15.9% to -2.93%.

First: COc1cccc(NC(C)=[N+](C)CCNS(=O)(=O)c2ccc(Cl)cc2)c1.[I-]
Second: COc1ccc(NC(C)=[N+](C)CCNS(=O)(=O)c2ccc(Cl)cc2)cc1.[I-]
The “hERG current change (%, negative = inhibition) at 10uM” value of the first is higher: -64.4% for the first, -70.2% for the second.

First: CC(=O)Nc1ccc(S(=O)(=O)NCCc2ccc(F)cc2)cc1
Second: CC(Nc1ccc(F)cc1)=[N+](C)CCNS(=O)(=O)c1ccc(Cl)cc1.[I-]
The “hERG current change (%, negative = inhibition) at 10uM” value of the first is higher: -10.7% for the first, -68.4% for the second.

First: CCNS(=O)(=O)c1ccc(NC(=O)Nc2cccc(OC)c2)cc1
Second: COc1ccc(NC(=O)CNS(=O)(=O)c2ccc(Cl)cc2)cc1
The “hERG current change (%, negative = inhibition) at 10uM” value of the first is higher: 8.01% for the first, 3.79% for the second.

Going from CC(Nc1cc(C)cc(C)c1)=[N+](C)CCNS(=O)(=O)c1ccc(Cl)cc1.[I-] to COc1ccc(NC(C)=[N+](C)CCNS(=O)(=O)c2ccc(Cl)cc2)cc1Cl.[I-], the “hERG current change (%, negative = inhibition) at 10uM” value falls from -48.5% to -69.5%.

Compared with COc1ccccc1NC(C)=[N+](C)CCNS(=O)(=O)c1ccc(Cl)cc1.[I-], COc1ccccc1NS(=O)(=O)c1ccc(Cl)cc1 is higher in “hERG current change (%, negative = inhibition) at 10uM” value: -58.7% for the first, -19.5% for the second.

Compared with COc1ccccc1NC(=O)C(C)NS(=O)(=O)c1ccc(Cl)cc1 (stereo not drawn), COc1ccc(NC(=O)CNS(=O)(=O)c2ccccc2)cc1Cl is higher in “hERG current change (%, negative = inhibition) at 10uM” value: -0.716% for the first, 4.28% for the second.

Compared with O=[N+]([O-])c1cccc(NC(=S)NCc2ccncc2)c1, CCc1ccc(NC(=O)CSc2nnnn2-c2cccnc2)cc1 is lower in “hERG current change (%, negative = inhibition) at 10uM” value: 0.695% for the first, -15.4% for the second.

Compared with CCOC(=O)c1c(Nc2ccccc2)sc(/C=C2\C=Nc3ccccc32)c1O, C=CCn1c(SCc2ccccc2C#N)nnc1-c1ccccc1O is lower in “hERG current change (%, negative = inhibition) at 10uM” value: 0.585% for the first, -23.7% for the second.

First: O=C(O)/C=C/C(=O)N1CCN(c2ccccc2F)CC1
Second: COc1ccccc1N1CCN(C(=O)C(=O)c2c[nH]c3ccccc23)CC1
The “hERG current change (%, negative = inhibition) at 10uM” value of the first is higher: 7.85% for the first, 0.156% for the second.

First: COc1ccc(-c2ccc(SCC(=O)N3c4ccccc4CC3C)nn2)cc1OC (stereo not drawn)
Second: COc1ccc(-c2noc(N3CCC(C(=O)Nc4ccccc4Cl)CC3)n2)cc1
The “hERG current change (%, negative = inhibition) at 10uM” value of the first is lower: -4.75% for the first, 10.8% for the second.

Going from COc1ccc(NC(=O)COC(=O)CCNS(=O)(=O)c2ccc(Cl)cc2)cc1 to Cc1cc(=O)oc2cc(OCC(=O)Nc3ccccc3C(N)=O)c(Cl)cc12, the “hERG current change (%, negative = inhibition) at 10uM” value rises from -23.2% to 18.5%.

Compared with Cc1cc(S(=O)(=O)Nc2ccc3c(c2)n(C)c(=O)n3C)ccc1F, Cc1cc(NC(=O)c2ccccc2)sc1C is higher in “hERG current change (%, negative = inhibition) at 10uM” value: -0.399% for the first, 5.55% for the second.

First: Cl.O=C(c1ccc(F)cc1)C(CCCCCC(CN1CCOCC1)C(=O)c1ccc(F)cc1)CN1CCOCC1 (stereo not drawn)
Second: Cl.O=C(c1ccccc1)C(CCC(CN1CCOCC1)C(=O)c1ccccc1)CN1CCOCC1 (stereo not drawn)
The “hERG current change (%, negative = inhibition) at 10uM” value of the first is lower: -86.8% for the first, -7.92% for the second.

Going from Cl.O=C(c1ccc(F)cc1)C(CN1CCOCC1)c1ccccc1 (stereo not drawn) to Nc1ccccc1SCC(=O)Nc1ccc2c(c1)OCCO2, the “hERG current change (%, negative = inhibition) at 10uM” value rises from -12.3% to 3.12%.

Going from COc1ccccc1CCC(=O)Nc1ncc(C)s1 to O=C(CSc1nnc2c(n1)[nH]c1ccc(F)cc12)Nc1ccccc1F, the “hERG current change (%, negative = inhibition) at 10uM” value rises from 16.3% to 19.5%.

First: OCCC1CN(Cc2ccccc2-c2ccco2)CCN1Cc1ccccc1 (stereo not drawn)
Second: OCCC1CN(Cc2ccccc2-c2ccco2)CCN1Cc1ccsc1 (stereo not drawn)
The “hERG current change (%, negative = inhibition) at 10uM” value of the first is higher: -35.7% for the first, -51% for the second.

First: CC(C)CCN1CCN(Cc2ccsc2)CC1CCO (stereo not drawn)
Second: C#Cc1ccc(CN2CCN(Cc3ccsc3)C(CCO)C2)cc1 (stereo not drawn)
The “hERG current change (%, negative = inhibition) at 10uM” value of the first is higher: -6.33% for the first, -34.6% for the second.

Going from Cc1ccc(CN2CCN(C3CCCC3)C(CCO)C2)s1 (stereo not drawn) to OCCC1CN(Cc2cccc3c2OCO3)CCN1C1CCCCC1 (stereo not drawn), the “hERG current change (%, negative = inhibition) at 10uM” value rises from -22.4% to -9.67%.

First: OCCC1CN(Cc2cccc(-c3ccco3)c2)CCN1Cc1ccsc1 (stereo not drawn)
Second: OCCC1CN(Cc2ccc(-c3ccco3)cc2)CCN1Cc1ccsc1 (stereo not drawn)
The “hERG current change (%, negative = inhibition) at 10uM” value of the first is lower: -71.6% for the first, -53.8% for the second.

Compared with OCCC1CN(Cc2ccccc2-c2ccco2)CCN1C1CCCC1 (stereo not drawn), Cc1ccc(CN2CCN(Cc3ccccc3-c3ccco3)CC2CCO)o1 (stereo not drawn) is higher in “hERG current change (%, negative = inhibition) at 10uM” value: -63.8% for the first, -22.3% for the second.

Compared with CC(C)N1CCN(Cc2cccc(-c3ccco3)c2)CC1CCO (stereo not drawn), OCCC#Cc1ccc(CN2CCN(Cc3ccsc3)C(CCO)C2)cc1 (stereo not drawn) is higher in “hERG current change (%, negative = inhibition) at 10uM” value: -35.9% for the first, -4.59% for the second.

First: COc1cccc(/C=C2\SC(=O)NC2=O)c1OCc1ccc(C(=O)O)cc1
Second: Cc1ccc([N+](=O)[O-])c(OCCN2CCc3ccccc3C2)c1.O=C(O)C(=O)O
The “hERG current change (%, negative = inhibition) at 10uM” value of the first is higher: 9.69% for the first, -23.3% for the second.

Compared with OCCN1CCN(Cc2cc(Cl)c3cccnc3c2O)CC1, Cc1cc(OCCCN2CCN(Cc3ccccc3)CC2)ccc1[N+](=O)[O-].O=C(O)C(=O)O is lower in “hERG current change (%, negative = inhibition) at 10uM” value: 16.6% for the first, -71.5% for the second.

Compared with Cc1ccc(C(=O)NC2CCSC2=O)cc1 (stereo not drawn), Cc1ccc([N+](=O)[O-])c(OCCN2CCC(Cc3ccccc3)CC2)c1.O=C(O)C(=O)O is lower in “hERG current change (%, negative = inhibition) at 10uM” value: 7.89% for the first, -73% for the second.

Going from Cc1ccc([N+](=O)[O-])c(OCCN2CCCCCC2)c1.O=C(O)C(=O)O to Cc1ccc([N+](=O)[O-])c(OCCCN2CCCCCC2)c1.O=C(O)C(=O)O, the “hERG current change (%, negative = inhibition) at 10uM” value falls from -34% to -58.6%.

Going from Cc1ccc([N+](=O)[O-])c(OCCN2CCNCC2)c1.O=C(O)C(=O)O to Cc1ccc(OCCN2CCN(C)CC2)c([N+](=O)[O-])c1.O=C(O)C(=O)O, the “hERG current change (%, negative = inhibition) at 10uM” value rises from -14.6% to 6%.

Going from Cc1cc(OCCCn2ccnc2)ccc1[N+](=O)[O-].O=C(O)C(=O)O to Cc1cc(OCCN2CCOCC2)ccc1[N+](=O)[O-].O=C(O)C(=O)O, the “hERG current change (%, negative = inhibition) at 10uM” value rises from -2.51% to 5.11%.

Going from Cc1ccc([N+](=O)[O-])c(OCCCN2CCC(Cc3ccccc3)CC2)c1.O=C(O)C(=O)O to Cc1ccc2c(c1)C(c1ccc(N3CCOCC3)cc1)=NNC(c1cccs1)=N2, the “hERG current change (%, negative = inhibition) at 10uM” value rises from -89.6% to 1.66%.

With Nc1n[nH]c(N)c1N=Nc1ccc(Cl)cc1Cl the “hERG current change (%, negative = inhibition) at 10uM” value was 19.1%.

Source: publication PMC4336329 (PLoS ONE, 2015)
